{
  "source": "PubChem BioAssay (EPA / NIEHS)",
  "note": "The source holds several records for some structures; these can differ, active in one and inactive in another. Calls of active or inactive are those of the source. How the source made its calls: active means hit-call score of the fitted dose curve at least 0.9, where 1 is the maximum; inactive means score below 0.9.",
  "data": [
    {"experiment": "BSK_3C_SRB: Viability Assessment in the BioMAP Diversity Plus: 3C Assay (AID 2283023);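 further: fitted both ways against DMSO so a hit may be signal rise or drop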", "conditions": "primary human endothelial cells (HUVEC)", "experimental": "BSK_3C is a cell-based, multiplexed-readout assay that uses umbilical vein endothelium, a human vascular primary cell, with measurements taken at 24 hours after chemical dosing in a 96-well plate.BSK_3C_SRB is an assay component measured in the BSK_3C assay. It measures 0.1% sulforhodamine related to cell death using Sulforhodamine staining technology.Data from the assay component BSK_3C_SRB was analyzed into 1 assay endpoint. This assay endpoint, BSK_3C_SRB, was analyzed with bidirectional fitting relative to DMSO as the negative control and baseline of activity. Using a type of viability reporter, gain or loss-of-signal activity can be used to understand changes in the signaling. Furthermore, this assay endpoint can be referred to as a primary readout, because this assay has produced multiple assay endpoints where this one serves a signaling function. To generalize the intended target to other relatable targets, this assay endpoint is annotated to the cell morphology intended target family, where the subfamily is cell conformation.\nThe levels of cell surface (or secreted, indicated by the prefix \"s\") biomarker endpoints were measured by ELISA. Overt cytotoxicity to cells in confluent adherent cultures (all systems other than the BT system) was assessed by measuring total protein levels using sulforhodamine B (SRB) staining in parallel cultures at the time of biomarker measurements, indicated as SRB endpoints. For proliferation assays for adherent cell types, individual cell types are cultured at sub-confluence and relative cell numbers quantified by SRB staining at time points optimized for each system (48 h: 3C and CASM3C systems; 72 h: BT and HDF3CGF systems; 96 h: SAg system). SRB was performed by staining cells with 0.1% SRB after fixation with 10% TCA and reading wells at 560 nm.Viability and proliferation of PBMC (T cells) was quantified by Alamar Blue reduction for the SAg and BT systems. For PBMC viability (referred to as PBMC Cytotoxicity within the assay endpoint names), cells were plated (75,000/well in a 96-well plate) and then chemical samples added for 1 h before addition of activators, SEB and TSST-1 (20 ng/mL final concentration each). Cells were incubated for 90 h. Then, Alamar Blue (20 uL/well) (Invitrogen, Cat DAL1100) was added for 6 h, and the plates were read with a fluorescence microplate reader at 546/580 nm (excitation/emission). For PBMC proliferation, cells were plated and activated as above but incubated for only 16 h prior to addition of Alamar Blue. Plates were read after 6 h.", "values": [
      {"smiles": "CCNc1nc(NC(C)(C)C)nc(SC)n1", "outcome": "inactive"},
      {"smiles": "COC(=O)c1sccc1S(=O)(=O)NC(=O)Nc1nc(C)nc(OC)n1", "outcome": "inactive"},
      {"smiles": "NC(=S)Nc1ccccc1", "outcome": "inactive"},
      {"smiles": "CC(C)(C)c1cc(O)ccc1O", "outcome": "inactive"},
      {"smiles": "ClC(Cl)=C(Cl)C(Cl)=C(Cl)Cl", "AC50": "34.4 µM (active)"},
      {"smiles": "O=Cc1cccc(Oc2ccccc2)c1", "outcome": "inactive"},
      {"smiles": "Cn1sc(Cl)cc1=O", "outcome": "inactive"},
      {"smiles": "CCOP(=S)(OCC)Oc1nc(Cl)c(Cl)cc1Cl", "AC50": "30.2 µM (active)"},
      {"smiles": "COC[C@H](C)N(C(=O)CCl)c1c(C)csc1C", "outcome": "inactive"},
      {"smiles": "O=C1C2(Cl)C3(Cl)C4(Cl)C(Cl)(Cl)C5(Cl)C3(Cl)C1(Cl)C5(Cl)C24Cl", "note": "(stereo not given)", "AC50": "5.96 µM (active)"},
      {"smiles": "Nc1ccc(-c2ccc(N)c(Cl)c2)cc1Cl", "AC50": "2.21 µM (active)"},
      {"smiles": "CCC(C)(C)c1ccc(O)c(C(C)(C)CC)c1", "AC50": "7.65 µM (active)"},
      {"smiles": "CC(C)(c1ccccc1)c1ccc(O)c(C(C)(C)c2ccccc2)c1", "AC50": "8.56 µM (active)"},
      {"smiles": "COP(=S)(OC)Oc1cc(Cl)c(Cl)cc1Cl", "outcome": "inactive"},
      {"smiles": "CCSC(C)CC1CC(=O)C(C(CC)=NOC/C=C/Cl)=C(O)C1", "note": "(stereo not given)", "outcome": "inactive"},
      {"smiles": "O=C(O)C(F)(F)C(F)(F)C(F)(F)C(F)(F)C(F)(F)C(F)(F)C(F)(F)C(F)(F)C(F)(F)C(F)(F)F", "AC50": "29.4 µM (active)", "outcome": "inactive"},
      {"smiles": "C=C(C)C(=O)[O][Sn]([CH2]CCC)([CH2]CCC)[CH2]CCC", "AC50": "0.148 µM (active)"},
      {"smiles": "CCOC(=O)/C=C(C)/C=C/C[C@@H](C)CCCC(C)C", "AC50": "36.4 µM (active)"},
      {"smiles": "CCN1CCC2(CC1)COc1cc3c(cc12)N(C(=O)c1ccc(-c2ccc(-c4nnc(C)o4)cc2C)cc1)CC3", "AC50": "6.23 µM (active)"},
      {"smiles": "C[C@@H]1C[C@@H]([C@H](O)CC2CC(=O)NC(=O)C2)C(=O)[C@@H](C)C1", "AC50": "4.82 µM (active)"},
      {"smiles": "O=c1[nH]c(=O)[nH]c(=O)[nH]1", "outcome": "inactive"},
      {"smiles": "O=C(O)C(F)(F)C(F)(F)C(F)(F)C(F)(F)C(F)(F)C(F)(F)F", "outcome": "inactive"},
      {"smiles": "CC(C)CCCCCCOC(=O)c1ccccc1C(=O)OCCCCCCC(C)C", "outcome": "inactive"},
      {"smiles": "Cc1ccccc1N", "outcome": "inactive"},
      {"smiles": "CCC(=O)C(CC(C)N(C)C)(c1ccccc1)c1ccccc1", "note": "(stereo not given)", "outcome": "inactive"},
      {"smiles": "O=S(=O)(c1ccc(Cl)cc1)c1ccc(Cl)cc1", "outcome": "inactive"},
      {"smiles": "O=C(O)C(Cl)(Cl)Cl", "outcome": "inactive"},
      {"smiles": "O=[N+]([O-])c1ccc2c3c(cccc13)CC2", "AC50": "20 µM (active)"},
      {"smiles": "ClC1=C(Cl)[C@]2(Cl)[C@H]3[C@H]([C@H]4C=C[C@H]3C4)[C@@]1(Cl)C2(Cl)Cl", "AC50": "7.55 µM (active)"},
      {"smiles": "Oc1c(I)cc(I)cc1I", "AC50": "10.3 µM (active)"},
      {"smiles": "CN(C)N=O", "outcome": "inactive"},
      {"smiles": "BrCCBr", "outcome": "inactive"},
      {"smiles": "O=C(Nc1ccc2[nH]ccc2c1)c1cc2cc(F)ccc2n1Cc1cccc(F)c1", "AC50": "8.66 µM (active)"},
      {"smiles": "O=[N+]([O-])c1ccc(O)c([N+](=O)[O-])c1", "outcome": "inactive"},
      {"smiles": "Nc1ncc([N+](=O)[O-])s1", "outcome": "inactive"},
      {"smiles": "Nc1cccc2ccccc12", "outcome": "inactive"},
      {"smiles": "CC(=O)C(Cl)C(=O)N(C)C", "note": "(stereo not given)", "outcome": "inactive"},
      {"smiles": "C[C@]12CCC(=O)C[C@@H]1CC[C@@H]1[C@@H]2CC[C@]2(C)[C@@H](O)CC[C@@H]12", "AC50": "20.9 µM (active)"},
      {"smiles": "Oc1cccc2cccnc12", "outcome": "inactive"}
    ]}
  ]
}
